Screening data from PubChem.
This is a sample that favours compounds with a hit; in the whole collection about 21% have one here.
TDP1 cell noCPT – qHTS for Inhibitors of human tyrosyl-DNA phosphodiesterase 1 (TDP1): qHTS in cells in absence of CPT; Potency, µM (top dose mostly 46.2 µM), for the others: at the highest dose activity change, negative = growth inhibition, hits mostly inhibitors; 420,000 compounds, 15% hits; DT40 Tdp1-/- hTDP1 cells, no CPT, ATP luminescence, 48 h; AID 686978, 2013; note: potency is the fitted concentration of half-maximal effect; % is set by controls: 0 for no effect and ±100 for the full control effect; nearly all actives have a fitted effect of over 55% in size
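Readout: luminescence from CellTiter-Glo after 30 min in the dark at RT. Cells: DT40 Tdp1-/- with stable hTDP1, 400/well. Exposure: compounds alone, ≥48 hr, 37 °C.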
DRD3 antagonist – blocks the human D3 dopamine receptor. P35462. D3R cells, DiscoveRx beta-arrestin luminescence, antagonist mode; stronger effect = lower value. max response, negative = inhibition, %. 360,000 compounds, 2.5% hits; in the data active = max response below about -50%; inconclusive = no clear call, values can overlap the other calls; note: % is set by controls: 0 for no effect and ±100 for the full control effect
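Cells expressing the human receptor were seeded at 1500 cells/well, incubated overnight at 37 degrees C in 5% CO2, then exposed to library compounds with dopamine controls for 90 minutes at 37 degrees C before luminescent detection.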
IL1B secr inh – blocks inflammasome-driven IL-1 beta release. THP-1 LPS/ATP IL-1B secretion, AlphaLISA, 16 h; stronger effect = lower value. activity change, % at 57.5 µM. 360,000 compounds, 4.7% hits. AID 743279; in the data active = activity change below about -50%; inconclusive = mostly about -30% to -49%; note: % is set by controls: 0 for no effect and ±100 for the full control effect
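Secreted IL-1B measured by AlphaLISA bead assay after 16 h compound exposure of THP-1 cells; compounds (final up to 57.5 uM) added 1 h before LPS (250 ng/mL) and ATP (1.25 mM) stimulation; lower signal means less secretion.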
TDP1 cell CPT – DT40-hTDP1 cell growth loss with CPT; chicken DT40 Tdp1-/-;hTDP1 cells + 20 nM CPT, ATP luminescence, 48 h; Potency, µM (highest dose often 46.2 µM), inactives show at the top dose activity change, negative = growth inhibition, actives largely listed as inhibitors; 420,000 compounds, 12% hits; AID 686979; note: potency is the fitted concentration of half-maximal effect; % is set by controls: 0 for no effect and ±100 for the full control effect; nearly all actives have a fitted effect of over 55% in size
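Chicken DT40 Tdp1-/- cells stably complemented with human TDP1 were seeded at 400 cells/well in medium containing 20 nM camptothecin, exposed to pin-transferred compounds, and grown at 37 °C for at least 48 hr. Viability was read as ATP luminescence.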
ClpP mod – qHTS Assay for Activators of ClpP. ATP-dependent Clp protease proteolytic subunit (Bacillus subtilis (strain 168)), P80244. purified B. subtilis ClpP, FRET peptide cleavage, 20 min. Potency, µM (series often up to 57.5 µM), without a hit: at the highest dose activity change, negative = active. 340,000 compounds, 1.9% hits; active = well fitted falling curve with a large enough effect; inconclusive = small, poorly fitted or top-dose-only effect; inactive = no such curve, though single readings can be large or run the other way; note: potency is the fitted concentration of half-maximal effect; the source files actives as falling curves though it sought activators and does not explain the sign; nearly all actives have a fitted effect of over 65% in size
Target sequence (P80244 whole entry, looked up): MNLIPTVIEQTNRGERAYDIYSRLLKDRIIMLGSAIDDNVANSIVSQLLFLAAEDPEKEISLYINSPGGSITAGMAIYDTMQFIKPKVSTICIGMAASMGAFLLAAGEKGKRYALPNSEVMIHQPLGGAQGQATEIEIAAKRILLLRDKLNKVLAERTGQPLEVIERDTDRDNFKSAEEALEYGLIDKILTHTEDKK
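FRET quenching reversal measured ClpP activation: 10 microg/mL B. subtilis ClpP at pH 8 with the FRET-FV decapeptide, read at 430 nm after 320 nm excitation. The 20-min minus 0-min signal was scaled between DMSO/no-enzyme wells and ADEP (5.8 microM final).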
D3 ag – agonists of human D3 dopamine receptor; P35462; D3R DiscoveRx beta-arrestin cells, luminescence, 90 min; max activation, %; 410,000 compounds, 0.58% hits; AID 652048; in the data active = max activation above about 30%; note: 0% is about no effect
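Cells at 1500/well, incubated overnight, then treated with pinned compounds (dopamine as control) for 90 min at 37 degrees C. DiscoveRx reagent added for 30 - 60 minutes at room temperature; luminescence read.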
Active calls of the source: *; ? = inconclusive; · = no result shown. Unless noted, calls come from the whole dose curve; as a rule, active = well fitted inhibition curve with a large enough effect; inconclusive = small, poorly fitted or top-dose-only effect; inactive = flat fitted curve, though single readings scatter.

SMILES | TDP1 cell noCPT | DRD3 antagonist | IL1B secr inh | TDP1 cell CPT | ClpP mod | D3 ag
CCCC(=O)NC(=S)Nc1cc(-c2nc3ncccc3o2)ccc1C | ? | 18.7 | 12.2 | ? | 9.3% | -9.0
COc1ccccc1CCNC(=O)C(=O)NCCC1CCCCN1S(=O)(=O)c1ccccc1 (stereo unspecified) | 16.4µM* | -5.1 | -14.7 | ? | · | 2.7
CCc1ccc2nc(N3CCN(C(=O)c4ccco4)CC3)sc2c1 | ? | · | · | ? | -6.4% | 9.2
CCC1CN(C(=O)Nc2ccccc2C(F)(F)F)c2ccccc2O1 (stereo unspecified) | 1.7% | · | · | 6.1% | 0.0% | -1.9
Cc1cc(C)c(-n2c(SCC(=O)N3CCOCC3)n[nH]c2=O)c(C)c1 | 13.0% | 10.2 | 6.1 | -5.0% | -2.7% | -6.9
COc1ccc(-c2ccc(CN3C(C(C)C)C(=O)N(Cc4cn(CCC5OCCO5)nn4)CCS3(=O)=O)cc2)cc1 (stereo unspecified) | 8.2µM* | 4.5 | 12.7 | 9.2µM* | 0.2% | 0.4
NC(CS(=O)O)C(=O)O (stereo unspecified) | -0.3% | -24.2 | 13.9 | 18.0% | 0.3% | 5.8
COc1ccc(C(=O)NCc2ccc3c(c2)OCO3)cc1S(=O)(=O)NCc1ccc(Cl)cc1 | ? | 0.9 | ? | 3.9% | -0.4% | -7.3
O=C(CN1CCC(C(=O)c2ccc(Cl)cc2)CC1)Nc1ccc2c(c1)OCCO2 | ? | -76.3* | -17.6 | ? | -1.3% | -26.8
Cc1ccc(Cc2c(-c3cccc(Cl)c3)nc3ccc(C)cn23)cc1 | 16.4µM* | 4.6 | -7.9 | ? | 4.6% | 3.0
COc1ccc(NC(=O)CCS(=O)(=O)c2cc3c4c(c2)CCN4C(=O)CC3)c(OC)c1 | -7.4% | · | · | -5.2% | -1.0% | -9.5
O=C1COc2cc(S(=O)(=O)CCC(=O)N3CCN(c4cccc(Cl)c4)CC3)c(Cl)cc2N1 | · | · | · | · | -2.6% | 3.6
Cc1cccc(CCNC(=O)c2cc3c(=O)n(C)c4ccccc4c3n2C)c1 | ? | · | · | ? | 51.9% | 3.2
O=C(Cc1ccc([N+](=O)[O-])cc1)NCc1cccnc1 | -5.9% | -10.5 | 9.0 | -0.1% | -9.9% | -0.3
COc1cc(/C=C/C(=O)O)ccc1O | -2.4% | 13.1 | -17.6 | 10.2% | ? | 5.7
O=C(/C=C/c1ccccc1)Nc1nc2n(n1)C(c1ccc(F)cc1)C=C(c1ccccc1)N2 (stereo unspecified) | 8.2µM* | · | · | 7.31µM* | -19.7% | -3.7
CC(NC(=O)c1cc(S(=O)(=O)N(C)C)ccc1N1CCCC1)C1CC2CCC1C2 (stereo unspecified) | -17.1% | 2.6 | -2.6 | 2.4% | · | 4.5
S=c1nc(-c2csc3c2CCCC3)[nH][nH]1 | 16.4µM* | -9.9 | 0.0 | 16.4µM* | 3.4% | -2.3
Cc1ccc2nc(-c3ccncc3)c(Nc3ccc(C(C)C)cc3)n2c1 | 7.31µM* | · | · | 6.51µM* | -9.8% | 9.9
Cc1ccc(-n2nnnc2SCC(=O)Nc2ccc(N3CCN(C)CC3)cc2)c(C)c1 | 18.4µM* | -11.0 | 1.0 | ? | -1.0% | -6.0
CCOc1cccc2c1OC1(C)CC2NC(=O)N1c1cccc(C(=O)NCc2ccccn2)c1 (stereo unspecified) | -8.9% | 12.7 | 30.6 | -13.7% | 0.0% | -8.6
CCC(C)NC(=S)N(Cc1cc2cc(C)ccc2n2nnnc12)CC(C)(C)NC(C)C (stereo unspecified) | 16.4µM* | -6.3 | 6.8 | 16.4µM* | -0.6% | -3.7
COc1ccc(CCC(C)N2CCC(Oc3ccc(C(=O)N4CCCC4)cc3)CC2)cc1 (stereo unspecified) | ? | -20.4 | -16.3 | 25.9µM* | 0.8% | -22.9
